In all, about 370,000 compounds went through this assay and about 3,100 (0.84%) were called active. Rule as the data show it: active = inhibition above about 9.5%; inactive = the rest. Only a selection was taken, and actives are over-represented in it overall.

Broadly, the inhibition is the change of the read-out against control, counted positive when it falls.

1-phosphatidylinositol 4,5-bisphosphate phosphodiesterase gamma-1 (Homo sapiens), sequence (P19174 whole entry, looked up): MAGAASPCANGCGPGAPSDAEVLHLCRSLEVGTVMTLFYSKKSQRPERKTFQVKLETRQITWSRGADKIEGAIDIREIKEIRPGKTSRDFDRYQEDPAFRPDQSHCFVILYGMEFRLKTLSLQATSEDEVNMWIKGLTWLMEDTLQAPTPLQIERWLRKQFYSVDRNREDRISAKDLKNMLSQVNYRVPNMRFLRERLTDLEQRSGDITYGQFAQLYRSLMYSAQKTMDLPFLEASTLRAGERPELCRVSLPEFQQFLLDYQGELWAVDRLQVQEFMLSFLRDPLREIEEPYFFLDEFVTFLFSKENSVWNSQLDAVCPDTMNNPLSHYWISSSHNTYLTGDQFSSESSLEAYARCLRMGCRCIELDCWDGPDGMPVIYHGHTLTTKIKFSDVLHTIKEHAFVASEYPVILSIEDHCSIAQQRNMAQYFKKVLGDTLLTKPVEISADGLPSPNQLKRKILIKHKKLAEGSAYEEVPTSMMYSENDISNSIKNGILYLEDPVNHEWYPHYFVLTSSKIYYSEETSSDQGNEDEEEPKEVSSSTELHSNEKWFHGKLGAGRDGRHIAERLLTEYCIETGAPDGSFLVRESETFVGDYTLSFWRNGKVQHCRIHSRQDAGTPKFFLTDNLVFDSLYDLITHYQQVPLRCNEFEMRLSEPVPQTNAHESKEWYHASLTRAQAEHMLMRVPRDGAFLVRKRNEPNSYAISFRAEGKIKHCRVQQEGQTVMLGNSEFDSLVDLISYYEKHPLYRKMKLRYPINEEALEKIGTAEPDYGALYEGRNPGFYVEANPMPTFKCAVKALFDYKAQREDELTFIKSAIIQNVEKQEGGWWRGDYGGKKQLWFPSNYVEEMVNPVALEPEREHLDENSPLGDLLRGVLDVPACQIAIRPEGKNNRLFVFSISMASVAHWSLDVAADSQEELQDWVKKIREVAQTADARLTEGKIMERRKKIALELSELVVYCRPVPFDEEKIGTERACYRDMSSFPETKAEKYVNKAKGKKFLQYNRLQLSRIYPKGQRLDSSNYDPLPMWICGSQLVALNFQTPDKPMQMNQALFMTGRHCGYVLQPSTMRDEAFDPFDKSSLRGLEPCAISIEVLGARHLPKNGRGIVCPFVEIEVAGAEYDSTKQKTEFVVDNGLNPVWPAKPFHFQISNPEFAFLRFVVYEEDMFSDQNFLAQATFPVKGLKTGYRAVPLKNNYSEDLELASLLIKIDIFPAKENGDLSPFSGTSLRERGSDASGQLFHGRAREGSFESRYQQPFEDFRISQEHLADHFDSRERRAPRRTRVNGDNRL

This assay concerns the target 1-phosphatidylinositol 4,5-bisphosphate phosphodiesterase gamma-1 (Homo sapiens) (UniProt P19174). As to the kind of experiment: blockers of human PLCG1 activity – biochemical, fluorescence, purified enzyme, primary screen (AID 720700). Particulars: purified PLC-gamma1, fluorogenic substrate, at 12.2 µM, active compounds read high.
`CCC(=O)c1c(CC)c2n3c1=CC[C@H]3CC(Br)C=2` (some centres not stated): the inhibition is -6.13% (inactive).
Consider `CSc1ccc(C=Nn2c(-c3ccc(F)cc3)n[nH]c2=S)cc1`, for which the inhibition is 3.12% (inactive).
On to `CCCc1ccc(OCC(O)CN2CCN(C(=O)OCC)CC2)cc1` (configuration not stated), for which the inhibition is 8.68% (inactive).
Then `COC(=O)[C@H](C(C)C)N1CCc2nnn(Cc3ccc(C)cc3)c2-c2ccccc2S1(=O)=O`, with 0.55% (inactive); and `COc1ccccc1C(=O)Nc1cccc(C(=O)N2CCOCC2)c1`, with 12.6% (active).
As to `Cc1ccc(OCCNC(=O)CN2C(=O)NC3(CCCC3)C2=O)cc1`, the inhibition was 0.18% (inactive).
Then `COc1ccc(C(C)=O)cc1COc1ccc(Cl)c(C)c1`, with 2.04% (inactive); and `Cc1nc(-c2ccc(F)cc2)c(CC(=O)N2CCN(S(=O)(=O)c3ccc(F)cc3)CC2)s1`, with 12.6% (active); and `COC[C@@H]1CCCN1c1ccc2c(c1)O[C@H](C)CCN(C1CC1)S2(=O)=O`, with -1.38% (inactive).
As for `CC(=O)Nc1ccc(OC[C@@H](O)CN2CCC(C(O)(c3ccccc3)c3ccccc3)CC2)cc1`, the inhibition is -0.12% (inactive).
As to `O=C(Nc1ccc(C(F)(F)F)cc1)c1cccc(-n2cnnn2)c1`, the inhibition is -2.72% (inactive).
Regarding `CC(C)n1c(CN2CCN(Cc3ccccc3)CC2)nc2ccccc21`, the inhibition was 9.89% (active).
In the case of `COc1ccc(CN2C/C(=C/c3ccccc3)N3C(=O)C[C@@H](c4ccccc4)N=C23)c(OC)c1`, the inhibition was -7.12% (inactive).
Consider `Cc1cccc(NC(=S)N(CCN(C)C)C(C)c2ccco2)c1` (configuration not stated), for which the inhibition is -0.2% (inactive).
`O=S(=O)(c1ccccc1)N1CCC(c2nc3ccccc3o2)CC1`: the inhibition was -4.98% (inactive).
As for `C=CCN(C(=O)[C@@H](CCCC)[C@@H](O)c1ccc(Cl)cc1)c1ccccc1`, the inhibition is -0.11% (inactive).
For the compound `CCOC(=O)N1CCC(c2cc(=O)n(-c3ccccc3)[nH]2)CC1`, the inhibition is 9.95% (active).
With `Cc1ccc(-n2c(SCC(=O)Nc3cccc4ccccc34)nnc2-c2ccccn2)cc1`, the inhibition is -0.11% (inactive).
Consider `C=CCn1c(SCn2nnc3ccccc3c2=O)nnc1-c1ccc(Cl)cc1`, for which the inhibition is 11.2% (active).
As for `O=S1(=O)c2ccc(Br)cc2OC[C@H](Cc2ccccc2)N1Cc1cn(Cc2ccccc2)nn1`, the inhibition was 10.2% (active).
In the case of `Cc1cc(C)nc(NC(=S)N2CCN(c3ccc(C(F)(F)F)cn3)CC2)c1`, the inhibition is 0.58% (inactive).
Take `O=C(NCC12CC3CC(C1)CC(CNC(=O)N1CCCC1)(C3)C2)N1CCCC1`: the inhibition was -0.47% (inactive).
Turning to `C=CCNc1nc(N)c([N+](=O)[O-])c(NC2CCCCC2)n1`, the inhibition is 4.77% (inactive).
In the case of `Cc1ccc(CN2CC(C(=O)NNC(=O)Cn3ccc(C(F)(F)F)n3)CC2=O)cc1` (configuration not stated), the inhibition was 2.76% (inactive).
On to `CN1C[C@]2(C=C3CCCCC3n3c(=O)n(-c4ccccc4)c(=O)n32)N=C1NC(=O)c1ccccc1` (some centres not stated), for which the inhibition was -0.41% (inactive).
Consider `CCCCC(=O)N[C@@H]1CC[C@@]23CCCN2C(=O)CCC[C@H]3[C@H]1C`, for which the inhibition is 0.85% (inactive).
Then `COc1ccccc1CNC(=O)CCCN1C(=O)NC2(CCCC2)C1=O`, with 1.01% (inactive); and `Cc1cccc(C(=O)Nc2c(-c3ccc(F)cc3)nc3ncccn23)c1`, with -270% (inactive); and `CCN(C(=O)[C@@H](C1CC1)[C@@H](O)c1ccc2ccccc2c1)c1ccccc1`, with 1.27% (inactive).
For the compound `N#CCC[C@H]1CC[C@]2(CCCN(Cc3ccc(Cl)cc3)C2)O1`, the inhibition was -3.24% (inactive).
Then `CCC(CO)Nc1cccc2c1S(=O)(=O)N(Cc1cn(Cc3ccccc3C(F)(F)F)nn1)Cc1ccccc1O2` (configuration not stated), with -5.47% (inactive); and `CN(C)S(=O)(=O)c1cccc(NC(=O)COC(=O)C2(c3ccccc3F)CCCC2)c1`, with 11.9% (active).
As for `O=C(NCc1ccc(Cl)cc1)C1CCCN(c2nc3ccccc3o2)C1` (configuration not stated), the inhibition was 1.63% (inactive).
In the case of `CCN(CC)CCCNC(=O)c1ccc2c(=O)n(Cc3ccc4c(c3)OCO4)c(=S)[nH]c2c1`, the inhibition is -2.49% (inactive).
Then `COc1ccccc1C(=O)N/C(=C/c1ccc2c(c1)OCO2)C(=O)Nc1cccc(C(=O)O)c1`, with -3.19% (inactive).
With `S=c1[nH]nc(-c2cccnc2)n1/N=C/C(Cl)=C\c1ccccc1`, the inhibition was 12.7% (active).
Regarding `O=C1c2ccccc2S(=O)(=O)N1CC(O)Cn1c2ccccc2c2ccccc21` (configuration not stated), the inhibition is 15.2% (active).
Then `CCC(=O)Nc1ccc(S(=O)(=O)NCC2CCCO2)cc1` (configuration not stated), with 3.4% (inactive); and `CCOc1cccc(-c2nnc3sc(COc4ccc(OC)cc4)nn23)c1`, with 10.2% (active); and `Cc1ccc(-n2c(SCC(=O)Nc3ccc(S(=O)(=O)Nc4nccs4)cc3)nnc2-c2ccccn2)cc1`, with -1.19% (inactive).
For `Cc1cccc(NC(=O)C[C@H]2CC[C@H]3[C@@H](COc4ccc(NC(=O)Nc5ccccc5)cc4C(=O)N3C)O2)c1`, the inhibition is 3.76% (inactive).
With `Cc1c(C#N)c2ncn(CC#N)c(=O)c2n1-c1ccccc1`, the inhibition was 9.69% (active).
`COCCNC(=O)c1ccc(Cn2c(SCC(=O)NCC3CCCO3)nc3ccc(Br)cc3c2=O)cc1` (configuration not stated): the inhibition is 0.38% (inactive).
Take `COCCNC(=O)C(c1ccc(O)cc1)N(C(=O)CCC(=O)Nc1nccs1)c1ccc(C)cc1` (configuration not stated): the inhibition is 15.2% (active).
Take `Cc1ccc(C(=O)N2CCCC2)c(F)c1F`: the inhibition was 2.59% (inactive).
Then `O=c1ccc2c(-c3ccccc3S(=O)(=O)O)c3ccc(O)c(O)c3oc-2c1O`, with 25.2% (active); and `O=C(NC1CCCC1)C1CSCCS(=O)(=O)N1Cc1ccccc1` (configuration not stated), with -0.17% (inactive); and `C[C@H]1CCC/C=C/C(=O)c2c(O)cc(O)cc2CC(=O)O1`, with -3.4% (inactive).
On to `O=C(CCCCCN1C(=O)C2C3C=CC(C3)C2C1=O)Nc1ccccc1` (configuration not stated), for which the inhibition was 4.2% (inactive).
Consider `O=S1(=O)c2ccc(Br)cc2OC[C@@H](Cc2ccccc2)N1Cc1cn(Cc2ccco2)nn1`, for which the inhibition is 6.61% (inactive).
On to `COC(=O)C1CN(CCc2ccccc2)CCS(=O)(=O)N1Cc1ccc(F)cc1` (configuration not stated), for which the inhibition is 0.52% (inactive).
Consider `CCN(CC)C(=O)CC[C@H]1CC[C@]2(CCCN(Cc3ccc(Cl)cc3)C2)O1`, for which the inhibition is 3.26% (inactive).
Then `O=C(Nc1ccc(Br)cc1)C1CCC(=O)N1Cc1ccccc1Cl` (configuration not stated), with 9.91% (active); and `Cc1ccc(-c2nc(C3CCCN(S(=O)(=O)c4ccc(Br)s4)C3)no2)cc1` (configuration not stated), with 0.61% (inactive).
As to `CCC1S/C(=N/N=C/c2ccco2)NC1=O` (configuration not stated), the inhibition was 10.6% (active).
Consider `COc1ccccc1C(=O)Nc1ccc(OCC(=O)N2CCCCC2)cc1`, for which the inhibition was 3.96% (inactive).
Turning to `CN(CC(=O)NC1CCN(Cc2ccccc2)CC1)S(=O)(=O)c1ccc(Cl)s1`, the inhibition is 6.37% (inactive).
Regarding `CN(CCO)Cc1csc2ccc(Br)cc12`, the inhibition is 1.91% (inactive).
With `O=c1c([N+](=O)[O-])cccn1Cc1ccc(F)cc1Cl`, the inhibition was 3.37% (inactive).
Then `CC(CCN1CCC(C(O)(c2ccccc2)c2ccccc2)CC1)Oc1ccc(C(F)(F)F)cc1` (configuration not stated), with 6.64% (inactive); and `C[C@H]1[C@H](NC(=O)c2cccc(N(C)C)c2)CC[C@@]23CCCN2C(=O)CCC[C@@H]13`, with -87.5% (inactive); and `Cc1ccccc1CN1CCCCC(NC(=O)c2cccc(C#N)c2)C1=O` (configuration not stated), with -2.09% (inactive).
With `C#CCNC(=O)C[C@H]1C[C@@]2(C(=O)OC)C(=C[C@H](C(C)C)O[C@@H]2C2CC2)N(Cc2ccco2)C1=O`, the inhibition was 0.18% (inactive).
As for `Cc1ccc(S(=O)(=O)NC(=O)COc2ccccc2C)cc1`, the inhibition was -1.05% (inactive).
`O=C(CCNC(=O)c1ccc(Br)cc1)Nc1cccc(S(=O)(=O)N2CCCCC2)c1`: the inhibition was -1.23% (inactive).
Consider `COP(=O)(O)CNC(=O)OCc1ccccc1`, for which the inhibition is 2.2% (inactive).
Take `COC(=O)c1ccccc1-n1cc(COC(=O)NCCc2ccccc2)nn1`: the inhibition is -14.2% (inactive).
On to `Fc1ccc(OCc2nn3c(Cn4nnc5ccccc54)nnc3s2)cc1`, for which the inhibition was -2.02% (inactive).
On to `COc1ccc(CNC(=O)COC(=O)CCS(=O)(=O)c2ccc(C)cc2)cc1OC`, for which the inhibition was 0.41% (inactive).
Regarding `Cc1cc(C)cc(NS(=O)(=O)c2ccc(Oc3ncc(C(F)(F)F)cc3Cl)cc2)c1`, the inhibition is -1.75% (inactive).
For `COC(=O)[C@]12C[C@H](CC(=O)NCCCN3CCCC3=O)C(=O)N(CCc3ccc(OC)c(OC)c3)C1=C[C@H](COCc1ccccc1)O[C@@H]2C`, the inhibition was 4.14% (inactive).
As to `O=C1N[C@H](Cc2c[nH]c3ccccc23)COC(=O)[C@H](Cc2ccc(F)cc2)C/C=C\C[C@H]1CC(=O)N(CCO)Cc1ccccc1`, the inhibition was 1.6% (inactive).
Take `CCCC[C@H]1C2CC(OC(=O)NCc3ccccc3)C(C2)[C@H]2CCCCN21` (some centres not stated): the inhibition is -1.64% (inactive).
Turning to `CN(C(N)=NC(=O)/C=C/c1ccccc1)C(C#Cc1ccccc1)Cc1ccccc1` (configuration not stated), the inhibition was -3.61% (inactive).
Then `Cc1ccc(-n2c(SCC(=O)Nc3ccc(S(=O)(=O)Nc4nccs4)cc3)nnc2-c2ccncc2)cc1`, with -4.02% (inactive); and `O=S1(=O)c2c(cccc2N2CC[C@H](O)C2)O[C@@H]2CCN1C2`, with -2.5% (inactive); and `COc1ccc(C(=O)CC(=O)c2ccc(C)cc2)c(O)c1`, with -16% (inactive).
Then `Nn1c(SCC(=O)N2c3ccccc3Sc3ccccc32)nnc1-c1n[nH]c2c1CCC2`, with 1.2% (inactive); and `Cc1ccc(NC(=S)NNC(=O)CSc2nnc(SCc3ccccc3Cl)s2)cc1`, with -4.17% (inactive).
For `O=C(c1ccccc1)c1ccc(-c2ccccc2C(=O)NC2CCCCN(Cc3ccc(Cl)cc3)C2=O)cc1` (configuration not stated), the inhibition is 1.5% (inactive).
As to `Cc1cccc(NC(=O)c2ccc(COc3ccccc3[N+](=O)[O-])o2)n1`, the inhibition was -0.91% (inactive).
Regarding `CC(=O)Cn1cnc2c(cnn2-c2ccccc2)c1=O`, the inhibition was 0.74% (inactive).
For the compound `COc1ccc(-c2cc(-c3nnc(SCC(=O)Nc4cccc5ccccc45)n3N)[nH]n2)cc1`, the inhibition is -0.07% (inactive).
Then `O=C1N[C@@H](c2ccccc2)COC(=O)[C@H](Cc2ccc(F)cc2)C/C=C\C[C@@H]1CC(=O)N(CCO)Cc1ccccc1`, with 9.59% (active); and `CCOC(=O)C(=O)N(Cc1ccccc1)c1ccccc1C(=O)Nc1cc(OC)ccc1OC`, with 2.22% (inactive).
With `COc1ccc(N2CC(C(=O)N[C@@H](C)C(=O)N3CCCCC3)CC2=O)cc1` (some centres not stated), the inhibition is -2.8% (inactive).
As to `O=C(Nc1ccccc1)N1CCN(Cc2nc3ccccc3c(=O)[nH]2)CC1`, the inhibition is -0.51% (inactive).
